Percent Effect data for 10 compounds are collected here from ChEMBL document CHEMBL3988442, “University of Dundee, Small-Polar-MMV Screening Library” (2021).

The structures appear in SMILES notation. For some assays here: Results with a measured potency or affinity are listed apart.

Common to all, as to parameters: scale not given: direction of the effect not stated beside the values
The target in test [1] is Protein translocase subunit SecA (Escherichia coli (strain K12)) (UniProt P10408). The test can be described thus: Assay to Identify E. coli SecA ATPase Inhibitors. The format is functional. To be noted: 30 µM.
Sequence of Protein translocase subunit SecA (Escherichia coli (strain K12)) (P10408 whole entry): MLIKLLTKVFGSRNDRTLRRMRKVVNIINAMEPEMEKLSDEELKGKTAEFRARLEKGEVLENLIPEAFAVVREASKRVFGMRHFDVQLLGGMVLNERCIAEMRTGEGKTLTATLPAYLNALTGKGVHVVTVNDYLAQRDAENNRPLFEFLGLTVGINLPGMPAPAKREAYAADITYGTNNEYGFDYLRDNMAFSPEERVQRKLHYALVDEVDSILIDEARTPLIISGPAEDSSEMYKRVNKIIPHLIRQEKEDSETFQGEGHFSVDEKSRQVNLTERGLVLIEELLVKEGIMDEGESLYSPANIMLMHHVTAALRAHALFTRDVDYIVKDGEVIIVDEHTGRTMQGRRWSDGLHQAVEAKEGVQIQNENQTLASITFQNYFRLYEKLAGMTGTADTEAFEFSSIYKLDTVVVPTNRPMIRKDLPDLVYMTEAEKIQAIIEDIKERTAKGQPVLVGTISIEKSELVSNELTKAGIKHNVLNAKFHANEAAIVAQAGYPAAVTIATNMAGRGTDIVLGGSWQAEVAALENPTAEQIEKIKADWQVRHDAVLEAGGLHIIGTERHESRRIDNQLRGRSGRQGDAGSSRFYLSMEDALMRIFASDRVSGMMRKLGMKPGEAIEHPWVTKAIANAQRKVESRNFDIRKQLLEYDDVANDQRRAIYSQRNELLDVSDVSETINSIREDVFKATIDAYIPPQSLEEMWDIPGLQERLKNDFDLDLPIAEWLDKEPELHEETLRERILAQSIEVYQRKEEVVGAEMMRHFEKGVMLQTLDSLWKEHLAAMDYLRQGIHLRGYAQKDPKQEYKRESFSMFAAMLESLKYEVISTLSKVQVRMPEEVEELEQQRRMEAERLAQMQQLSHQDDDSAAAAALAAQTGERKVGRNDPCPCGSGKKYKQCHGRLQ
Test [2] has as its target T1, Ubiquitin-activating enzyme e1, putative (Leishmania donovani (strain BPK282A1)) (UniProt E9BSI1).
T1 sequence (whole entry): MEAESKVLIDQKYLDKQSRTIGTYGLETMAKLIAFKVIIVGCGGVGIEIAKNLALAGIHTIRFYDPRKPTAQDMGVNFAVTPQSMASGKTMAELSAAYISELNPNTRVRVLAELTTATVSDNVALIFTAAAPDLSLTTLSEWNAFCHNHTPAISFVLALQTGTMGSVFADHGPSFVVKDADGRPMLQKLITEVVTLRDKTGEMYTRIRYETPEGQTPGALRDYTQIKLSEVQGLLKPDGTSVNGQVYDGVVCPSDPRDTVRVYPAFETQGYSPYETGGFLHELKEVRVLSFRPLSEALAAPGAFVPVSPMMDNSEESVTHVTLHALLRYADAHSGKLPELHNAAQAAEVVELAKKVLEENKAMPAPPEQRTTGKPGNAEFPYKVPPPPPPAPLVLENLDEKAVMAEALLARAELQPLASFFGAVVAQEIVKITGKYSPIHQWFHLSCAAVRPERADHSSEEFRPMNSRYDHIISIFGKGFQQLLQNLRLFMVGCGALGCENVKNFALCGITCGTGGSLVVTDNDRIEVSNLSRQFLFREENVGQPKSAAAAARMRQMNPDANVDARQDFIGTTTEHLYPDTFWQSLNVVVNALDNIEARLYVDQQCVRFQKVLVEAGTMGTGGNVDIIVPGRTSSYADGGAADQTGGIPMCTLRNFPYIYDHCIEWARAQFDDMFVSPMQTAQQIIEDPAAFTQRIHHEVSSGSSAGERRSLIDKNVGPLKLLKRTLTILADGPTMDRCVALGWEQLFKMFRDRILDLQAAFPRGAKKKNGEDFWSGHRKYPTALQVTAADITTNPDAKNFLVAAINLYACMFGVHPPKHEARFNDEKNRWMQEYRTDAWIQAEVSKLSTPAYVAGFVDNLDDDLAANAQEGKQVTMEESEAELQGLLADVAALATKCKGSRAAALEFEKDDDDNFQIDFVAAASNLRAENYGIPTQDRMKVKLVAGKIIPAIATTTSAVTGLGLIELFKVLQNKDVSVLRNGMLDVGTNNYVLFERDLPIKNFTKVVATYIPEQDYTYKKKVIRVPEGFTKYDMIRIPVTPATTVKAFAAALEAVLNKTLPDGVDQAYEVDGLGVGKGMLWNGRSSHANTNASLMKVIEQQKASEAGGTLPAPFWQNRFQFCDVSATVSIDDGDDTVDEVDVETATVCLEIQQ
The test can be described thus: Leishmania donovani Ubiquitin Activating Enzyme (LdE1). The format is functional. To be noted: 30 µM.

Test [3] concerns the target AMP-activated protein kinase, AMPK (Homo sapiens) (UniProt P54646+O43741+P54619+Q9UGJ0+Q9Y478+Q13131+Q9UGI9). Description: AMP-dependent Kinase enzyme assay. An in vitro enzyme assay that detects ADP turnover that is directly proportional to AMPK activity. This uses naive AMPK that is activated during the assay with MK-8722. To be noted: 30 µM. The format is functional.

Test [4] addresses Sialic acid-binding Ig-like lectin 9 (Homo sapiens) (UniProt Q9Y336). The test can be described thus: Hs-Siglec9 ALPHAscreen SOP 20170721. To be noted: 10 µM. Background: Alpha assays give light when donor and acceptor beads are brought close together.
For test [5], the system named is Trypanosoma cruzi. The test can be described thus: Trypanosoma cruzi phosphomannomutase and mannose-1-phosphate guanylyltransferase assay. The format is functional. To be noted: 10 µM.
Test [6] addresses T2, Arginase-2, mitochondrial (Homo sapiens) (UniProt P78540).
T2 sequence (whole entry): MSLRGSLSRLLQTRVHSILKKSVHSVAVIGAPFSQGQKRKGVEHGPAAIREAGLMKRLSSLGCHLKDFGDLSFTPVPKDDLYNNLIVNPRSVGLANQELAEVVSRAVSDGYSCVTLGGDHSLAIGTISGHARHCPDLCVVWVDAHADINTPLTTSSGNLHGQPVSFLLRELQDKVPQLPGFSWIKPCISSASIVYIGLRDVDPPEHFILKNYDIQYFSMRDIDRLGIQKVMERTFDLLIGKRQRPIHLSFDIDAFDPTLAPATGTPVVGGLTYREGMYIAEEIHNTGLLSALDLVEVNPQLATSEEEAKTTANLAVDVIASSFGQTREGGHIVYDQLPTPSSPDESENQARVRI
The test can be described thus: in vitro enzyme assay to detect the production of urea directly proportional to the activity of Arginase II. Also: in the data most compounds retested in dose-response had high values. It counts as functional. To be noted: 33.3 µM.

Test [7] addresses T3, Proteasome subunit beta (Trypanosoma cruzi) (UniProt O96673).
T3 sequence (whole entry): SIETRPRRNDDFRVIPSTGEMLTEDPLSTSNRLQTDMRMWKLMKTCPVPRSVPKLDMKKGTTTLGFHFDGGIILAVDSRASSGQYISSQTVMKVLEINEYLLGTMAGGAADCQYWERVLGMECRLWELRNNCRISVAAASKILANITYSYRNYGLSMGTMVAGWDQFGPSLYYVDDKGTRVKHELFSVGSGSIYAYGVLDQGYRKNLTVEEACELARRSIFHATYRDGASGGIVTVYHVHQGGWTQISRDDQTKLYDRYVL
The test can be described thus: Trypanosoma cruzi proteasome chymotrypsin-like activity (TcProtChymo) assay. Also: in the data most compounds retested in dose-response had high values. The format is functional. To be noted: 9.37 µM.

The species entered for test [8] is Homo sapiens. Description: To identify inhibition of the IFN signalling (Jak-Stat) pathway via expression of an eGFP reporter gene under the control of an IFN-stimulated response element (ISRE) containing MxA promoter. The format is functional. To be noted: 30 µM. Background: A reporter such as luciferase makes a cellular process visible.
Test [9] deals with T4, Tyrosyl-tRNA synthetase, putative (Trypanosoma cruzi (strain CL Brener)) (UniProt Q4DSP6).
T4 sequence (whole entry): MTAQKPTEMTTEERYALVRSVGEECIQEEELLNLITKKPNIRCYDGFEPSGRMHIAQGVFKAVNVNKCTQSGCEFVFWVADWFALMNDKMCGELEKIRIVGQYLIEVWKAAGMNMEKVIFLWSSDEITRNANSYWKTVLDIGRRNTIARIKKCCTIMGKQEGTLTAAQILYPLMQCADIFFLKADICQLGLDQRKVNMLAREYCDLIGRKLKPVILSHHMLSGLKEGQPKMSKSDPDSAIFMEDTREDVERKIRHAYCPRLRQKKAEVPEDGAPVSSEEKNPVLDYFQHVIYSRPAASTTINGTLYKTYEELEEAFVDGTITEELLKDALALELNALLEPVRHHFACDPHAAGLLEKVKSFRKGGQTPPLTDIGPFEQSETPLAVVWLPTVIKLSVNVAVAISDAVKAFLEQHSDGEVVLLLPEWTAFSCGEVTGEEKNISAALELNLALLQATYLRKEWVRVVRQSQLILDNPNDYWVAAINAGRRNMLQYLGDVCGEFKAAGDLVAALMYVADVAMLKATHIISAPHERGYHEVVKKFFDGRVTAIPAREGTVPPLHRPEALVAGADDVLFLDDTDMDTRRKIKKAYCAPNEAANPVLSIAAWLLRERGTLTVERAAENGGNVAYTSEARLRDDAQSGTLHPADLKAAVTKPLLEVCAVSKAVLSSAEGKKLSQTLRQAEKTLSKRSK
Description: Trypanosoma cruzi tyrosyl tRNA synthetase (TcYRS) _High Tyrosine SOP. Also: in the data most compounds retested in dose-response had high values. The format is functional. To be noted: 30 µM.

Test [10] concerns the target T4, Tyrosyl-tRNA synthetase, putative (Trypanosoma cruzi (strain CL Brener)). Description: Trypanosoma cruzi tyrosyl tRNA synthetase (TcYRS) SOP. It counts as functional. To be noted: 30 µM.
Test [11] has as its target Chromo domain-containing protein 1 (Saccharomyces cerevisiae (strain ATCC 204508 / S288c) (Baker's yeast)) (UniProt P32657). The test can be described thus: ScCHD-1 Enzyme Inhibition Assay. Also: in the data most compounds retested in dose-response had high values. To be noted: 30 µM. The format is functional.

Sequence of Sialic acid-binding Ig-like lectin 9 (Homo sapiens) (Q9Y336 whole entry): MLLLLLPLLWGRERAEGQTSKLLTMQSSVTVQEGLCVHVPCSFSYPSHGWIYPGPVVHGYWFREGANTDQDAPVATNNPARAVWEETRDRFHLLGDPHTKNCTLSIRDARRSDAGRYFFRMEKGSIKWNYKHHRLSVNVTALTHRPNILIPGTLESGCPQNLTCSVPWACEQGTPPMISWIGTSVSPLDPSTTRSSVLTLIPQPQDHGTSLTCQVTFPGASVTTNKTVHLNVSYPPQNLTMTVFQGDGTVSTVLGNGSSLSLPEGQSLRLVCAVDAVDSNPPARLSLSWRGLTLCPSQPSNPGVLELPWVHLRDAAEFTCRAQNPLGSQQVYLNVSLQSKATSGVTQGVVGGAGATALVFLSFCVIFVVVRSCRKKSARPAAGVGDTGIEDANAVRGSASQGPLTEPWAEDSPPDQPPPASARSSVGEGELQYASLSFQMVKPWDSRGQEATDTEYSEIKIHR
Sequence of Chromo domain-containing protein 1 (Saccharomyces cerevisiae (strain ATCC 204508 / S288c) (Baker's yeast)) (P32657 whole entry, the tested form may be a part): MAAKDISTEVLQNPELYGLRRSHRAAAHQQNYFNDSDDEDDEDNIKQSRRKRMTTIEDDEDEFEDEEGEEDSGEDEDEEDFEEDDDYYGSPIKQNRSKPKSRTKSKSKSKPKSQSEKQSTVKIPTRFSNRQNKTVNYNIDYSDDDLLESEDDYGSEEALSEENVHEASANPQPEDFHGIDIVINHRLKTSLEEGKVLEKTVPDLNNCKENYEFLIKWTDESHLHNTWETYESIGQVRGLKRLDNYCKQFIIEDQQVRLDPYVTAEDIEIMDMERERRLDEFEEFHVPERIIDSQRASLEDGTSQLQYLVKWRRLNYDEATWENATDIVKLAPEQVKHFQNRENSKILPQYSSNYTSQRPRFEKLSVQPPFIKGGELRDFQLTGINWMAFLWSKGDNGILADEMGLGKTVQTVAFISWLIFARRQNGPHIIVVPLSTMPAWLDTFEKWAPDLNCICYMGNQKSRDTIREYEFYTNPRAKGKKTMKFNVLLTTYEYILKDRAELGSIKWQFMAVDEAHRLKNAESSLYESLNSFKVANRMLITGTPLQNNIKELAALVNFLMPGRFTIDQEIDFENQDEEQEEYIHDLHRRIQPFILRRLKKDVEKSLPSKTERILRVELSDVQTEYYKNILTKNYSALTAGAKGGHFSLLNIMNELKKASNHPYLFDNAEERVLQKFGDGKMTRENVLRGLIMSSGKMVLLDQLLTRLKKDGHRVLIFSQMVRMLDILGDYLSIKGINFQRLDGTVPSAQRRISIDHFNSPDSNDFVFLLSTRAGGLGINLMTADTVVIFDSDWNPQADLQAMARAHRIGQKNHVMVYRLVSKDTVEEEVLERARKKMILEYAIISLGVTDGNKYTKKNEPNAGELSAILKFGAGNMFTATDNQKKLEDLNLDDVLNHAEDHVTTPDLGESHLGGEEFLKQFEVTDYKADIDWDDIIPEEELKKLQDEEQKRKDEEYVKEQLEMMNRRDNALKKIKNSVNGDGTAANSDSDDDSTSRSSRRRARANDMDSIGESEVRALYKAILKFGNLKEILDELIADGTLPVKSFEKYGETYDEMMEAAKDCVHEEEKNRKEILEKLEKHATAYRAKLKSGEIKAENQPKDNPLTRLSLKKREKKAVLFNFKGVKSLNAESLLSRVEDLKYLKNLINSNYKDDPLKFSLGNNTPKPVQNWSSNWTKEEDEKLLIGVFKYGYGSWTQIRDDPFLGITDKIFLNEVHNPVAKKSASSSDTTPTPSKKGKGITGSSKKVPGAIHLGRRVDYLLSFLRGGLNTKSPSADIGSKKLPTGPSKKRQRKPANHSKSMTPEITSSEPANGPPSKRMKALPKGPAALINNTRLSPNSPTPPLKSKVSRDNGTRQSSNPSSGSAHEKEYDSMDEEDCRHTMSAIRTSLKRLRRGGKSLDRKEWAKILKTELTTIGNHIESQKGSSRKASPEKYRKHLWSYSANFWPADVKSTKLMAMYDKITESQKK

For the compound `Cc1ccc(-c2nc(CN3CCc4nn(C)c(=O)cc4C3)co2)cc1`, the Percent Effect in [1] was -3.32%; in test [2], 35.1%; in test [3], -173%; in test [4] it was 1.71%; in [5] it was -2.74%; in [6], 1.2%. Besides, the Percent Effect in [7] was 17.1%; in test [8] it was 11.3%; in [9], 3.45%; in [10], 13.6%; in test [11], -6.66%.
For the compound `CC(C)C(=O)N1CCC(c2nc(O)cc(-c3ccncc3)n2)CC1`, the Percent Effect was -5% in test [1]; 25.7% in test [2]; 5.51% in test [3]; -2.98% in test [4]; 3.16% in test [5]; -2.09% in test [6]. Also, the Percent Effect was 10.9% in test [7]; 14.4% in [8]; 5.38% in test [9]; 11.7% in test [10]; -14.2% in test [11].
On to `O=C(NCCNc1cnccn1)N1CCN(Cc2cccnc2)CC1`, for which the Percent Effect in test [1] was -5.13%; in test [2], 8.86%; in test [3], -3.44%; in [4], -10.1%; in test [5], 3.38%; in [6], 1.5%. Also, the Percent Effect in [7] was 15.1%; in test [8] it was 10.6%; in test [9], 7.29%; in test [10], 20.2%; in test [11], -33.3%.
As to `COc1ccc(N2CCC(C(=O)/N=c3/[nH]ccs3)CC2)nn1`, the Percent Effect in test [1] is -5.79%; in [2], 1.33%; in test [3], 5.74%; in test [4], 6.32%; in test [5], 0.589%; in [6] it was -13.9%. The Percent Effect in [7] is 11.3%; in test [8], 44.8%; in [9], 5.29%; in test [10], 12.8%; in [11], -12.7%.
As to `COc1cccc(CN(C)Cc2cccc(C#N)c2)c1OC`, the Percent Effect in test [1] was -2.4%; in test [2] it was 10.8%; in test [3] it was -3.58%; in [4], 5.68%; in test [5], 5.08%; in [6] it was 23.3%. The Percent Effect was 8.88% in [7]; 7.86% in test [8]; 1.98% in test [9]; -1.22% in test [10]; -6.76% in [11].
In the case of `CS(=O)(=O)N1CCOCC2(CN(Cc3ccco3)CCO2)C1` (stereo not given), the Percent Effect was -1.05% in test [1]; 5.48% in [2]; 3.7% in test [3]; 1.39% in test [4]; -1.19% in [5]; 4.79% in test [6]. Moreover, the Percent Effect is 5.39% in test [7]; 1.38% in test [8]; 6.25% in test [9]; 11.1% in [10]; 0.698% in test [11].
`CC(C)(N)CN1CCC(c2nnc(CN3CCCC3)n2C2CC2)CC1`: the Percent Effect in test [1] was -7.06%; in test [2], 8%; in test [3], 3.2%; in test [4], 2.76%; in test [5] it was -0.0974%; in [6], 5.73%. Moreover, the Percent Effect was 15.5% in [7]; 8.71% in test [8]; 2.73% in [9]; 6.17% in test [10]; -4.27% in test [11].
Take `Cc1nn(C)c(Cl)c1C(=O)NCC(c1ccsc1)N(C)C` (stereo not given): the Percent Effect in [1] is -3.36%; in [2], 17.7%; in test [3], -4.46%; in test [4] it was -7.25%; in test [5], 7.65%; in [6], 1.14%. The Percent Effect in test [7] is 4.18%; in test [8] it was -12.9%; in test [9], 5.42%; in test [10] it was 16.5%; in test [11], -6.9%.
`O=C(CCc1ccccc1)NCC1CCN(Cc2ccsc2)CC1`: the Percent Effect is -2.4% in test [1]; 13% in test [2]; 4.5% in test [3]; -9.22% in test [4]; -5.62% in test [5]; 7.1% in [6]. In addition, the Percent Effect in [7] was 15.3%; in test [8], 20.5%; in [9], 2.12%; in test [10], 8.97%; in test [11], -8.15%.
For the compound `Cc1[nH]ncc1C(=O)N1CCCC(n2cncn2)C1` (stereo not given), the Percent Effect in [1] is -6.67%; in [2], 1.27%; in test [3], 7.75%; in test [4], 26.4%; in [5] it was -0.308%; in test [6], 3.23%. The Percent Effect in [7] is 4.63%; in [8], 9.83%; in [9] it was 1.04%; in test [10], 0%; in test [11], -6.77%.
